Assay outcomes (PubChem)
An excerpt weighted towards active compounds, which were near 3.7% of everything screened.
DRD3 antagonist: qHTS of D3 Dopamine Receptor Antagonist: qHTS; D(3) dopamine receptor (Homo sapiens), P35462; D3R cells, DiscoveRx beta-arrestin luminescence, antagonist mode; hits give low values; max response, negative = inhibition, %; actives 2.5% (n = 360,000); AID 652054, 2013; in the data active means max response below about -50%; inconclusive means no clear call, values can overlap the other calls; further: on the % scale 0 is the no-effect control and ±100 the full control effect
Target sequence (P35462 whole entry, looked up): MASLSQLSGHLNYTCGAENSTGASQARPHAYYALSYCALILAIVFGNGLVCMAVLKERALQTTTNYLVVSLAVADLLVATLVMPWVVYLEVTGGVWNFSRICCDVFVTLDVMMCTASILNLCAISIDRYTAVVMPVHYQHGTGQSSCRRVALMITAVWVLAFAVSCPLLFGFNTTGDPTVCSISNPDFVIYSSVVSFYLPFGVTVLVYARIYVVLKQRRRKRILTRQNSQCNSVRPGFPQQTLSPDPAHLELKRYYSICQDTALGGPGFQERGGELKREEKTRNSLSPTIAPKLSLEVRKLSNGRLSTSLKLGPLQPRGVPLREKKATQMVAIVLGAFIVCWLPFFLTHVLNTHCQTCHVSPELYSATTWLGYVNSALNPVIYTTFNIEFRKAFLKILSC
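Cells plated overnight at 1500 cells/well, then exposed to library compounds with dopamine controls for 90 minutes at 37 degrees C. DiscoveRx reagent added for 30–60 minutes at room temperature; luminescence read, quantitative HTS format.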
B2AR arrestin: qHTS assay of beta-arrestin-biased ligands of beta2-adrenergic receptor | AID 492947, 2010 | actives 0.02% (n = 330,000) | beta-arrestin recruitment to beta2AR, cell-based reporter | Potency, µM (top dose mostly 46.1 µM), for the others: top-dose activation, actives largely listed as activators;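 further: potency means the concentration at half of the fitted maximal effect; 0% = DMSO controls and full agonism = EC100 isoproterenol or metaproterenol; nearly all actives have a fitted effect of over 65% in size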
RGS4 inhibitor: Inhibitors of Regulator of G Protein Signaling (RGS) 4: qHTS; Regulator of G-protein signaling 4 (Homo sapiens), P49798; Transcreener GDP fluorescence polarization, RGS4-accelerated GTP hydrolysis; Potency, µM (series often up to 114 µM), inactives show at the top dose activity change, negative = inhibition, most hits filed as inhibitors; actives 0.039% (n = 390,000); AID 504845, 2011; further: potency means the concentration at half of the fitted maximal effect; on the % scale 0 is the no-effect control and ±100 the full control effect; nearly all actives have a fitted effect of over 75% in size
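MLSMR compounds (23 nl, pin-transferred) preincubated 10 min at room temperature with a 500nM (2x) first reagent, then RGS4 at 900nM (2x) plus Transcreener GDP mix added; fluorescence polarization (620/688 nm) read before and after 90 min at 30 °C.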
DRD3 agonist: qHTS of D3 Dopamine Receptor Agonist: qHTS. AID 652048, 2013. D3R DiscoveRx beta-arrestin cells, luminescence, 90 min. max activation, %. actives 0.58% (n = 410,000); in the data active means max activation above about 30%; further: 0% is about no effect
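Agonist mode: compounds and dopamine controls were applied to plated cells for 90 min at 37 degrees C after an overnight attachment at 1500 cells/well. Luminescent read-out followed 30 - 60 minutes at room temperature with DiscoveRx detection reagent.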
BRCA1 expr up: qHTS Assay to Identify Small Molecule Activators of BRCA1 Expression; MCF7-BRCA1-FFLuc reporter, luminescence, 48 h; response scale: scaled: vehicle 0%, 10 µM genistein 100%; Potency, µM (doses to about 46.1 µM), for the others: top-dose activation, hits mostly activators; actives 1.1% (n = 380,000); further: potency means the concentration at half of the fitted maximal effect; nearly all actives have a fitted effect of over 80% in size
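MCF7 cells carrying a BRCA1-firefly luciferase reporter (2000 cells/well, phenol-red free MEM) were attached for 2 h at 37 °C, then given compounds for 48 h. Luminescence was read 15 min after luciferase reagent; activity normalized to genistein (10 microM) and DMSO.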
PTHR1 agonist: qHTS for PTHR1 Agonists: Primary Screen. Parathyroid hormone/parathyroid hormone-related peptide receptor (Homo sapiens), Q03431. HEK293 GP2 PTHR1 cells, GloSensor cAMP luminescence, 1 h. Potency, µM (top dose mostly 115 µM), inactives show at the top dose activation, hits mostly activators. actives 0.075% (n = 410,000); further: potency means the concentration at half of the fitted maximal effect; nearly all actives have a fitted effect of over 55% in size
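HEK-293-derived GP2 cells expressing PTHR1 and a GloSensor cAMP reporter, 3,000/well, plated overnight, given luciferin plus IBMX (each 0.5 mM as added) for 1 h at 37 °C, then compound for 1 h at 37 °C. Luminescence was read after 15 min at room temperature.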
* marks the source's active call; other numbers are inactive results; i = inactive; ? = inconclusive; nt = no result given; [ ] = remark or other dose. Unless noted, the call rests on the fitted dose curve; in most records, active means well fitted curve in the direction sought with a large enough effect; inconclusive means small, poorly fitted or top-dose-only effect, or another doubt; inactive means no such curve, though single readings can be large; an effect the other way counts as inactive or inconclusive.

SMILES	DRD3 antagonist	B2AR arrestin	RGS4 inhibitor	DRD3 agonist	BRCA1 expr up	PTHR1 agonist
Cc1ccccc1-c1nc(S(=O)(=O)c2ccc(Cl)cc2)c(NCCN2CCOCC2)o1	?	0%	8%	-24	-49%	-12%[57.5 µM]
Cc1cc(-c2cc(C(=O)NCc3ccccc3)on2)nc(S(C)(=O)=O)n1	-65*	-1%	30%	-31	-48%	-38%
O=C(COc1ccc(Cl)cc1)Nc1ccc(C(=O)O)cc1NC(=O)COc1ccc(Cl)cc1	13	0%	-10%	5	32%	-12%
CC(C)n1nnnc1SCC(=O)N1N=C(c2cccs2)CC1c1cccs1 (stereo unspecified)	21	0%	-2%	5	13µM*	-11%
COc1cccc(CNC(=O)CCc2cn(Cc3ccccc3Cl)c3ccccc23)c1	nt	nt	30%	4	nt	-32%
Cc1ccc(S(=O)(=O)Nc2ccc3c(c2)nc2n3CCN(Cc3ccccc3)C2)cc1	-51*	0%	-16%	-26	-28%	0%[57.5 µM]
COc1nccnc1NS(=O)(=O)c1ccc(NC(=S)NC(=O)c2ccccc2)cc1	?	-1%	-16%	-5	-15%	i
CCCCOc1ccc(S(=O)(=O)NC(=O)C2(C)CCN2C(=O)CCc2ccccc2)cc1 (stereo unspecified)	-50*	nt	nt	-3	22%	10%
O=S1(=O)CCOC[C@H](c2ccccc2)N1Cc1ccccc1	0	-1%	3%	9	-1%	-17%
COc1ccc(CCNC(=O)COC(=O)C2=NNC(=O)CC2)cc1	-4	nt	nt	0	37%	-6%
COc1ccc(C2CC(c3ccc(F)cc3)=NN2c2ccccc2)cc1OC (stereo unspecified)	1	-1%	-12%	7	32%	-11%
CCOC(=O)c1cc([N+](=O)[O-])cc([N+](=O)[O-])c1Sc1ncnc2nc[nH]c12	-86*	nt	?	-25	-96%	-38%
CCCc1c(C(=O)N/N=C(\C)c2ccc(O)cc2)nnn1-c1nonc1N	-10	0%	-33%	-3	0%	i
CCc1ccc(N2CSC3=C(C#N)C(c4cccs4)CC(=O)N3C2)cc1 (stereo unspecified)	-61*	0%	?	3	7%	-15%[57.5 µM]
CCN(CCn1cccn1)C(=O)c1ccc(OC2CCN(C(=O)CCOC)CC2)cc1	32	nt	nt	8	-2%	-2%
O=C(Nc1ccc(-c2nc3cccnc3s2)cc1)c1ccc(Cl)nc1	1	-1%	-13%	3	1.8µM*	i
CNc1cc(-c2ccc(O)cc2C)ncn1	18	nt	nt	7	17%	i
O=C(NCCc1ccc(Cl)cc1)c1nc(-c2cccc(F)c2)n2c1CCCCC2	nt	nt	6%	-11	nt	-5%
Cc1ccccc1OCC(O)Cn1c2ccccc2c2ccccc21 (stereo unspecified)	44	0%	-23%	46*	-33%	-1%[57.5 µM]
C/C=C/c1c(F)c(F)c(Oc2ccc(C(=O)O)cc2)c(F)c1F	-12	0%	8%	31*	2%	-4%
Cc1ccc(OCCSc2nc(N)cc(N)n2)cc1	-10	0%	14%	3	?	-13%
O=C(Nc1cccnc1)c1cc2c(ccc3ccccc32)o1	?	nt	-39%	-1	13µM*	-28%[57.5 µM]
COCc1cn(-c2nc3ccccc3s2)nn1	7	nt	nt	0	11µM*	i
CCC(=O)N(CCc1ccccc1)Cc1cc2cccc(C)c2[nH]c1=O	-15	0%	-8%	7	-21%	i
COc1ccc(OC)c(C(=O)c2coc3ccc(O)cc23)c1	15	3%	-27%	-24	-27%	i
